In PubChem BioAssay (Tox21) one finds Potency data, which are given here for eleven compounds.

Experiment [1] concerns the target KiSS-1 receptor (Homo sapiens) (UniProt Q969F8). In words: Human kisspeptin (KISS1R) small molecule agonists, calcium flux assay in KISS1R-HEK293 cells (AID 1920064; active = well fitted activation curve with a large enough effect in the repeat runs; also: potency is read from the fitted curve at half-maximal effect). The procedure, abridged:
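Cell line: HEK293, stable human KISS1R. Dye loading 1 h at 37 C after 18 h culture. Read: kinetic fluorescence, 480/540 nm, 3 min at 1 s intervals.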

The nature of experiment [2]: G protein-coupled receptor (GPCR) small molecule agonists, calcium flux assay: HEK293 wild type cell line counter screen (AID 1920065). The procedure, abridged: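 Tox21 10K compounds, 15 concentrations each in triplicate, pin-transferred in DMSO onto dye-loaded cells; kinetic read at 480/540 nm for 3 min, 1 s intervals.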
(In general: Calcium flux is commonly read through the fluorescence of an indicator in the cells.)

Experiment [3] is described as follows: p53 small molecule agonists, cell-based qHTS assay with human liver microsomes (AID 1963577). The procedure, abridged: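 p53RE-bla cells, 4,000/well, compound added after 5 h, with human liver microsomes 0.5 mg/mL and NADPH 0.5 mg/mL final; 16 h at 37 C, then LiveBLAzer 2 h RT, fluorescence.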
(qHTS replaces the single test concentration by a dilution series.)

A short description of experiment [4]: p53 small molecule agonists, cell-based qHTS assay with rat liver microsomes (AID 1963578). The procedure, abridged:
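p53RE-bla cells, 4,000/well, pre-incubated 5 h, then given compounds plus rat liver microsomes (0.5 mg/mL final) and NADPH (0.5 mg/mL final). Incubation 16 h at 37 C; beta-lactamase reporter read by LiveBLAzer fluorescence after 2 h at room temperature.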

Experiment [5] can be described thus: p53 small molecule agonists, cell-based qHTS assay with human liver microsomes: qHTS cell viability counter screen (AID 1963579). Also: nearly all actives have a fitted effect of over 45% in size. Also: potency is read from the fitted curve at half-maximal effect. The procedure, abridged: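 p53RE-bla cells, 4,000/well, dosed 5 hours after plating, with human liver microsomes (0.5 mg/mL final) plus NADPH (0.5 mg/mL final), 16 hours at 37 C. Viability read as CellTiter-Glo luminescence after 30 min at room temperature.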

Experiment [6] in a line: p53 small molecule agonists, cell-based qHTS assay: qHTS cell viability counter screen (AID 1963581). Also: nearly all actives have a fitted effect of over 45% in size. Also: potency is read from the fitted curve at half-maximal effect. The procedure, abridged: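 ATP content measured by luminescence in HCT-116 p53RE-bla cells treated 16 h at 37 C, same wells as the reporter screen.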
A short description of experiment [7]: p53 small molecule agonists, cell-based qHTS assay (AID 1963582; active = well fitted activation curve with a large enough effect in the signal ratio in the repeat runs, not every such curve was filed as active; the % refers to the signal ratio). The procedure, abridged: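 16 h compound exposure (37 C) of p53 response element–bla cells, preceded by 5 h recovery at 37 C/5% CO2; read-out via LiveBLAzer B/G FRET substrate, 2 h RT, fluorescence intensity.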
Experiment [8] deals with 5-hydroxytryptamine receptor 2A (Homo sapiens) (UniProt P28223). In words: 5-hydroxytryptamine receptor 2A (HTR2A) small molecule agonists, cell-based qHTS assay (AID 1963587). Also: nearly all actives have a fitted effect of over 30% in size. Also: potency is read from the fitted curve at half-maximal effect. The procedure, abridged:
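Kinetic calcium-flux fluorescence (2 min, 1 sec intervals) after compound addition in agonist mode. HTR2A-CHO cells were cultured 18 h, then dye-loaded 1 h at 37 C.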

Experiment [9] concerns the target Muscarinic acetylcholine receptor M1 (Homo sapiens) (UniProt P11229). In words: Cholinergic receptor muscarinic 1 (CHRM1) small molecule agonists, cell-based qHTS assay (AID 1963589). Also: nearly all actives have a fitted effect of over 35% in size. The procedure, abridged: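 Homogeneous fluorescence calcium flux, agonist mode. Human M1-expressing CHO cells; compound dosed at 15 concentrations, three independent runs; signal sampled every 1 sec.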

Experiment [10] has as its target Beta-2 adrenergic receptor (Homo sapiens) (UniProt P07550). In words: Adrenergic beta2 receptor (ADRB2) small molecule antagonists, cell-based qHTS assay (AID 1963592). Also: series mostly up to about 92 µM; nearly all actives have a fitted effect of over 50% in size. The procedure, abridged: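 Assay format: CHO-ADRB2 cells, 18-20hr seeding at 37C/5% CO2, then compound plus 1nM isoproterenol agonist mix for 0.5hr RT. Homogeneous time-resolved fluorescence cAMP detection after 1hr, expressed as 665/615 nm ratio.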

Experiment [11] has as its target D(2) dopamine receptor (Homo sapiens) (UniProt P14416). The experiment can be described thus: Dopamine D2 receptor (DRD2) small molecule agonists, cell-based qHTS assay (AID 1963594). Also: nearly all actives have a fitted effect of over 35% in size. The procedure, abridged:
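cAMP accumulation in DRD2-HEK293 cells measured by HTRF after 1 h detection; compounds added 10 min before NKH477 (200nM […]) forskolin-analogue stimulation, 30 min at room temperature, with Ro20-1724 present at 0.1 mM final.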

Experiment [12] has as its target Gonadotropin-releasing hormone receptor (Homo sapiens) (UniProt P30968). The experiment can be described thus: Human gonadotropin-releasing hormone receptor (GnRHR) small molecule agonists, calcium flux assay in GnRHR-HEK293 cells (AID 1920063). Also: nearly all actives have a fitted effect of over 35% in size. Also: potency is read from the fitted curve at half-maximal effect. The procedure, abridged: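 Compounds dissolved in DMSO are pin-transferred onto dye-loaded GnRHR-HEK293 cells, which were seeded 18 h before at 37 C/5% CO2. Calcium signal is read as fluorescence intensity at 1 s intervals for 3 min.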

Experiment [13] is described as follows: p53 small molecule agonists, cell-based qHTS assay with rat liver microsomes: qHTS cell viability counter screen (AID 1963580). Also: nearly all actives have a fitted effect of over 45% in size. The procedure, abridged:
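Cytotoxicity counter screen: intracellular ATP read by CellTiter-Glo luminescence in the p53 reporter wells. HCT-116 p53RE-bla cells were treated for 16 h at 37 C alongside rat liver microsomes and NADPH, each 0.5 mg/mL final.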

The nature of experiment [14]: cAMP Responsive Elements (CRE) small molecule agonists, cell-based qHTS assay (AID 1963590). The procedure, abridged:
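HEK 293T cells stably bearing CRE-bla were plated at 2,000 cells per well and rested 18 h. Compounds, positive controls or DMSO were added for 3 h at 37 C. LiveBLAzer B/G substrate was then loaded for 2 h at room temperature.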

A short description of experiment [15]: cAMP Responsive Elements (CRE) small molecule antagonists, cell-based qHTS assay (AID 1963591; active = well fitted inhibition curve with a large enough effect in the signal ratio in the repeat runs, not every such curve was filed as active; the % refers to the signal ratio; also: potency is read from the fitted curve at half-maximal effect). The procedure, abridged: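 First, CRE-bla HEK293T cells settled 18 h at 37 C. Next, compound and 0.25 uM final NKH477 were applied for 3 h. Last, LiveBLAzer B/G substrate was loaded for 2 h at room temperature.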
Experiment [16] deals with D(2) dopamine receptor (Homo sapiens) (UniProt P14416). The experiment can be described thus: Dopamine D2 receptor (DRD2) small molecule antagonists, cell-based qHTS assay (AID 1963595; active = well fitted inhibition curve with a large enough effect in the signal ratio in the repeat runs, with a control signal flat; the % refers to the signal ratio). The procedure, abridged:
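HEK293 cells stably expressing DRD2 were preincubated with 0.1 mM Ro20-1724, then with compound for 10 min at room temperature. Cells were stimulated with 200 nM NKH477 plus 12 nM quinpirole for 30 min, and cAMP was read by HTRF.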

Experiment [17] concerns the target 5-hydroxytryptamine receptor 2A (Homo sapiens) (UniProt P28223). The experiment can be described thus: 5-hydroxytryptamine receptor 2A (HTR2A) small molecule antagonists, cell-based qHTS assay (AID 1963586). Also: nearly all actives have a fitted effect of over 45% in size. Also: potency is read from the fitted curve at half-maximal effect. The procedure, abridged:
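CHO cells stably expressing human HTR2A were plated for 18 h at 37 C, then loaded with calcium dye for 1 h. Compounds were preincubated 5 min at room temperature before DOI (4 nM solution) was added. Kinetic fluorescence was read for 3 min.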

Experiment [18] concerns the target Muscarinic acetylcholine receptor M1 (Homo sapiens) (UniProt P11229). In words: Cholinergic receptor muscarinic 1 (CHRM1) small molecule antagonists, cell-based qHTS assay (AID 1963588). Also: nearly all actives have a fitted effect of over 40% in size. The procedure, abridged: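 Compounds were tested at 15 concentrations in three independent runs. Dye-loaded CHRM1-CHO cells were exposed 5 min at room temperature before stimulation by acetylcholine added at 50nM. Intracellular calcium was read kinetically on FDSS for 3 min.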

Experiment [19] has as its target Beta-2 adrenergic receptor (Homo sapiens) (UniProt P07550). The experiment can be described thus: Adrenergic beta2 receptor (ADRB2) small molecule agonists, cell-based qHTS assay (AID 1963593).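 Also: CHO cells stably overexpressing human ADRB2.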 The procedure, abridged:
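CHO cells stably over-expressing ADRB2 were plated overnight at 37C, then dosed with compounds plus a stimulation mix containing 100uM IBMX and 25uM Ro-20-1724 for 0.5hr at room temperature. cAMP was measured by HTRF competition, 1hr.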

The structures appear in SMILES notation. Records with an inconclusive call do not appear. Activity calls are given as the source filed them. Unless noted, calls follow the shape of the full dose curve. Peptide text beside a SMILES is read from it.

Sequence of Muscarinic acetylcholine receptor M1 (Homo sapiens) (P11229 whole entry, looked up): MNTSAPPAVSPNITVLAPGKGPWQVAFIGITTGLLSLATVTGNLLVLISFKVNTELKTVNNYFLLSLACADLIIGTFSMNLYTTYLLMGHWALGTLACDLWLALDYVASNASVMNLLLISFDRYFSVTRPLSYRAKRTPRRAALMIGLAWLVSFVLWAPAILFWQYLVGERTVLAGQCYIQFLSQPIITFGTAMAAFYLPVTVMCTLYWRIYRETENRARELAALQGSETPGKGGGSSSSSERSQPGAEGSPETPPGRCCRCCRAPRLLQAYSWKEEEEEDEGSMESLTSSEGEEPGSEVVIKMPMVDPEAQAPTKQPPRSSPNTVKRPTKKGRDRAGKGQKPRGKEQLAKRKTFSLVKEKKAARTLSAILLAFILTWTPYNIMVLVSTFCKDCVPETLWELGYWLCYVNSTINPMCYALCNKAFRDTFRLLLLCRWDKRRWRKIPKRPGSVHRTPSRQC
Sequence of D(2) dopamine receptor (Homo sapiens) (P14416 whole entry, looked up): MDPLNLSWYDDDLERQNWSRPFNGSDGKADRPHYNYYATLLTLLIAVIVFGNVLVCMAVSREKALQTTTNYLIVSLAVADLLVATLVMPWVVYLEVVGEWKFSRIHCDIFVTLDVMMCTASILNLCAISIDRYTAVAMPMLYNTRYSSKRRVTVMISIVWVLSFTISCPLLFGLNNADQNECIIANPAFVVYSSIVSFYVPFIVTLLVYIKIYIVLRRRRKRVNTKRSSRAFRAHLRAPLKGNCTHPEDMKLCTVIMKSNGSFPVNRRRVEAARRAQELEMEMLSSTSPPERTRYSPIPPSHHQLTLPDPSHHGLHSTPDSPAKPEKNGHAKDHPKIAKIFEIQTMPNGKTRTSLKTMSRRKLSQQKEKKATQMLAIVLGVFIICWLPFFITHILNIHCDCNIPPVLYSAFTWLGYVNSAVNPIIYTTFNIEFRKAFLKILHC
Sequence of Gonadotropin-releasing hormone receptor (Homo sapiens) (P30968 whole entry, looked up): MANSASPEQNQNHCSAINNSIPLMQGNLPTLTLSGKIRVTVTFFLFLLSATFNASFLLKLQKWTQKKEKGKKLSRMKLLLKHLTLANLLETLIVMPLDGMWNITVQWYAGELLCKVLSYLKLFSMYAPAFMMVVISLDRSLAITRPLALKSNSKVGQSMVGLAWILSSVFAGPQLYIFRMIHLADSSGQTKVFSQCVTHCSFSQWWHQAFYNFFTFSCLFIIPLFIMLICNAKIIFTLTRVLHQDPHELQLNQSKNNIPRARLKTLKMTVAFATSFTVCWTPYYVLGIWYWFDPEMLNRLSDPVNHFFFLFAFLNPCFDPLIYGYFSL
Sequence of Beta-2 adrenergic receptor (Homo sapiens) (P07550 whole entry, looked up): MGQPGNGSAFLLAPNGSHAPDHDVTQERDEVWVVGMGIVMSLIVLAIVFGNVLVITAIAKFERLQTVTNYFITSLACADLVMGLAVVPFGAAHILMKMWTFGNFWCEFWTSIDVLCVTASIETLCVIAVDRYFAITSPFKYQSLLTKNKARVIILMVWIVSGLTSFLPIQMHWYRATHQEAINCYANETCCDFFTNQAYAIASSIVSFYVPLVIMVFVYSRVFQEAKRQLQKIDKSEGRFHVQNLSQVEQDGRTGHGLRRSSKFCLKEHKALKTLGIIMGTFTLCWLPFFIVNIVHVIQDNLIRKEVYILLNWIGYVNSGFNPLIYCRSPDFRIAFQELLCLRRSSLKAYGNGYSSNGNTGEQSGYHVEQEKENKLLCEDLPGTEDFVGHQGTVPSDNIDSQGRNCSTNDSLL
Sequence of 5-hydroxytryptamine receptor 2A (Homo sapiens) (P28223 whole entry, looked up): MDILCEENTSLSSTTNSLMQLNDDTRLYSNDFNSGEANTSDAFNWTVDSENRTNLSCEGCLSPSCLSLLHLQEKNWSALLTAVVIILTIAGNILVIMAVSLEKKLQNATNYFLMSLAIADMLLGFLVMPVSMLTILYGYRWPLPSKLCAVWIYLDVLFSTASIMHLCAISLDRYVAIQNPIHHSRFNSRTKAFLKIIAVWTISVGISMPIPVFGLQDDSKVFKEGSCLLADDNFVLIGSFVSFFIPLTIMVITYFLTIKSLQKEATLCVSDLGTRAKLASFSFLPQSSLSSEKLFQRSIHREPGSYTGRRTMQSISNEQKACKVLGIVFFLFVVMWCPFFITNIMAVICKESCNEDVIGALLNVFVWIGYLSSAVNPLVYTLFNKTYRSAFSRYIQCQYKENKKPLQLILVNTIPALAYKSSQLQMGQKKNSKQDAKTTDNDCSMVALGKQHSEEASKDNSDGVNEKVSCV
Sequence of KiSS-1 receptor (Homo sapiens) (Q969F8 whole entry, looked up): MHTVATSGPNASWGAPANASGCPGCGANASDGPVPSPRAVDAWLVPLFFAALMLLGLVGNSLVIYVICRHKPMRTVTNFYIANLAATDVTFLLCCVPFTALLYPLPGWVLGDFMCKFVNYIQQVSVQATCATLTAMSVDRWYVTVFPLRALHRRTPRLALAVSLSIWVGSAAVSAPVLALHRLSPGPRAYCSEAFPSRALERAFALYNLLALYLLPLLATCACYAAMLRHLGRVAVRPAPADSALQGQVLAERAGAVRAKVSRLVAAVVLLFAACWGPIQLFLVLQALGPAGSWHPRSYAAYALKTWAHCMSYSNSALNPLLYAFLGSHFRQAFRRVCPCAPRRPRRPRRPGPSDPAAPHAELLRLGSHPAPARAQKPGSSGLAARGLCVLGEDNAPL

Regarding `CCC(C)c1cccc(C(C)CC)c1O` (stereo unspecified), the Potency result in [1], in experiment [2], in experiment [3], in experiment [4], in experiment [5] and in [6] was “inactive” in each case. Moreover, the Potency result in experiment [7], in experiment [8], in experiment [9], in experiment [10] and in experiment [11] was “inactive” each time.

With `CCC1(CCC(C)C)C(=O)NC(=O)NC1=O`, the Potency result in experiment [12], in [1], in [2], in experiment [5], in experiment [13] and in [6] was “inactive” throughout. Further, the Potency entry in experiment [14], in experiment [15], in experiment [11] and in experiment [16] was “inactive” in each case.

`O=C(O)C1(c2ccc3c(c2)OC[C@H](Cc2ccc(-c4ccccc4)cc2)[C@H]3O)CCCC1`: the Potency entry in [2], in experiment [13], in experiment [11] and in [16] was “inactive” in each case. In addition, the Potency in experiment [5] was 40.8 µM (active); in [6], 32.4 µM (active); in [17], 5.3 µM (active); in experiment [8], 54.9 µM (active).

Regarding `CC(=O)N[C@@H](CO)C(=O)N[C@@H](CC(=O)O)C(=O)N[C@@H](CCCCN)C(=O)N1CCC[C@H]1C(=O)O` (Ac-SDKP-OH), the Potency entry in experiment [17], in [8], in experiment [18] and in experiment [9] was “inactive” throughout.

Consider `N#CCCC(Br)(C#N)CBr` (stereo unspecified), for which the Potency in experiment [12] was 38.9 µM (active); in experiment [1], 54.9 µM (active). The Potency result in experiment [3], in [4], in [5], in experiment [13], in experiment [6] and in experiment [17] was “inactive” throughout. The Potency entry in experiment [18] and in experiment [14] was “inactive” in each case.

On to `CCCCC(CC)COC(=O)c1ccccc1C(=O)OCC(CC)CCCC` (stereo unspecified), for which the Potency entry in experiment [12], in experiment [2], in experiment [3], in experiment [4], in [5] and in experiment [13] was “inactive” throughout. Moreover, the Potency entry in experiment [10] and in experiment [16] was “inactive” each time.

For `c1ccccc1`, the Potency result in experiment [3], in experiment [4], in experiment [5], in [13], in [6] and in experiment [7] was “inactive” throughout.

For the compound `O=[N+]([O-])c1ccccc1Cl`, the Potency result in experiment [17], in experiment [18], in experiment [9], in experiment [10], in experiment [19] and in experiment [11] was “inactive” throughout. In [16], the Potency result was “inactive”.

On to `C=CC(C)(CCC=C(C)C)OC(=O)c1ccccc1N` (stereo unspecified), for which the Potency entry in experiment [1], in [2], in experiment [3], in experiment [4], in experiment [5] and in [13] was “inactive” throughout. Also, the Potency result in [6], in experiment [8], in experiment [18], in experiment [9], in experiment [14] and in [15] was “inactive” in each case. In addition, the Potency result in experiment [10], in [11] and in [16] was “inactive” each time.

As for `S=C(SSC(=S)N1CCCCC1)N1CCCCC1`, the Potency entry in experiment [12], in experiment [1], in experiment [3], in [4], in [5] and in [7] was “inactive” in each case. Further, the Potency entry in [17], in experiment [18], in experiment [9], in [14], in experiment [10] and in [19] was “inactive” in each case. For the same compound, the Potency entry in experiment [11] and in [16] was “inactive” throughout. Further, the Potency in experiment [8] was 10.7 µM (active); in [15], 1.68 µM (active).

As for `CSC(=O)c1c(C(F)F)nc(C(F)(F)F)c(C(=O)SC)c1CC(C)C`, the Potency result in experiment [2], in experiment [4], in experiment [5], in [13], in experiment [6] and in [8] was “inactive” each time. The Potency result in experiment [9], in experiment [15], in [10], in [11] and in experiment [16] was “inactive” each time.
